Measured values taken from PubChem BioAssay (NCATS).
Several values for one entry are separate records, joined by “and”; a condition that tells them apart may be missing. Equal values may be shown once. Results filed as inconclusive are left out. Where a structure was tested more than once in an assay, its records may differ in their call. Activity calls are given as the source filed them. Unless noted, the call rests on the fitted dose curve; in most records, active means well fitted curve in the direction sought with a large enough effect; inconclusive means small, poorly fitted or top-dose-only effect, or another doubt; inactive means no such curve, though single readings can be large; an effect the other way counts as inactive or inconclusive.

Assays:
[1] = test system: Zika virus NS2B-NS3 protease; assay: Primary screen GU AMC qHTS for Zika virus inhibitors (AID 1347154);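 further: 0% = no-inhibitor control and -100% = no-enzyme control; nearly all actives have a fitted effect of over 70% in size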
Method in brief: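 Unlinked Zika NS2B hydrophilic domain/NS3 protease domain noncovalent complex (25 nM final) in 10 mM Tris-HCl pH 8.0, 0.01% Tween 20, with AMC peptide substrate. Fluorescence (ex 340, em 450 nm) change over 15 min, room temperature; percent inhibition fitted to 4-parameter Hill equation.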

[2] = Counterscreen qHTS for small molecule stabilizers of the endoplasmic reticulum resident proteome: GLuc-NoTag assay (AID 1508627); further: potency means the concentration at half of the fitted maximal effect
Method in brief: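 SH-SY5Y cells stably expressing constitutively secreted GLuc (no SERCaMP tag) were pre-incubated 5 h, treated with compound for 19 h, then 100 nM thapsigargin for 4 h at 37C; medium GLuc read by coelenterazine luminescence.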

[3] = Confirmatory qHTS for small molecule stabilizers of the endoplasmic reticulum resident proteome: Secreted ER Calcium Modulated Protein (SERCaMP) assay (AID 1508628); further: nearly all actives have a fitted effect of over 40% in size; further: potency means the concentration at half of the fitted maximal effect
Method in brief: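 SH-SY5Y cells stably expressing GLuc-SERCaMP, treated 16 h with compound (primary 1.53, 7.67, 38.3 uM; confirmation 11 concentrations, up to 76.6 uM), then 100 nM thapsigargin for 4 h. Secreted Gaussia luciferase in medium read by coelenterazine luminescence.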

[4] = Cell Viability qHTS for small molecule stabilizers of the endoplasmic reticulum resident proteome (AID 1508629); details: cell viability counter-screen, 100 nM thapsigargin for final 4 h;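 further: compound exposure about 46 h in total before the viability read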; further: potency means the concentration at half of the fitted maximal effect;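 on max response: human SH-SY5Y neuroblastoma cells carrying the GLuc-SERCaMP reporter; on the % scale 0 is the no-effect control and ±100 the full control effect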
[5] = molecular target: Cytochrome P450 1A2 (Homo sapiens) (UniProt P05177); assay: p450-cyp1a2 (AID 410; calls by dose curve; further: potency means the concentration at half of the fitted maximal effect)
Sequence of Cytochrome P450 1A2 (Homo sapiens) (P05177 whole entry, looked up): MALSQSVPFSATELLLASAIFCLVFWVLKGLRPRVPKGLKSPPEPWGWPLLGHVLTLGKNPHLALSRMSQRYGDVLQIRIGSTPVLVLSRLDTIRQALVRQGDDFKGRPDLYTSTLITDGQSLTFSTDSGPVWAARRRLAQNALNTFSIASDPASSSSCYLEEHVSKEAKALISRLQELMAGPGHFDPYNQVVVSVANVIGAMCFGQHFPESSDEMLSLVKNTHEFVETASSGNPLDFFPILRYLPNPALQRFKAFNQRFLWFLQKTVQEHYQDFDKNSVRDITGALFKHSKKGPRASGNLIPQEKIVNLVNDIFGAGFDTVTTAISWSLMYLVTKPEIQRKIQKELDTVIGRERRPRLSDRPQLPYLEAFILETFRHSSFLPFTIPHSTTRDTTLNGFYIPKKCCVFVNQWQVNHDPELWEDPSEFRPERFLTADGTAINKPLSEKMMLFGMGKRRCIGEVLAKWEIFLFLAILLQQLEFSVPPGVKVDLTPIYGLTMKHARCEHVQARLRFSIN
Method in brief: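 20nM CYP1A2 with 100uM Luciferin-ME (at Km) in 100mM KPO4; compound preincubated 10 min, NADPH regeneration added, 60 min at room temperature. Luciferin quantified by luminescence after detection reagent; normalized to 57 uM furafylline.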

[6] = molecular target: Glucocorticoid receptor (Homo sapiens) (UniProt P04150); assay: GR-GFP Redistribution (AID 450;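 active means compounds whose dose series gives a full or clear partial fitted curve of increased nuclear translocation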; further: potency means the concentration at half of the fitted maximal effect); details: U2OS GR-GFP nuclear translocation, laser cytometry, 2 h
Sequence of Glucocorticoid receptor (Homo sapiens) (P04150 whole entry, looked up, the tested form may be a part): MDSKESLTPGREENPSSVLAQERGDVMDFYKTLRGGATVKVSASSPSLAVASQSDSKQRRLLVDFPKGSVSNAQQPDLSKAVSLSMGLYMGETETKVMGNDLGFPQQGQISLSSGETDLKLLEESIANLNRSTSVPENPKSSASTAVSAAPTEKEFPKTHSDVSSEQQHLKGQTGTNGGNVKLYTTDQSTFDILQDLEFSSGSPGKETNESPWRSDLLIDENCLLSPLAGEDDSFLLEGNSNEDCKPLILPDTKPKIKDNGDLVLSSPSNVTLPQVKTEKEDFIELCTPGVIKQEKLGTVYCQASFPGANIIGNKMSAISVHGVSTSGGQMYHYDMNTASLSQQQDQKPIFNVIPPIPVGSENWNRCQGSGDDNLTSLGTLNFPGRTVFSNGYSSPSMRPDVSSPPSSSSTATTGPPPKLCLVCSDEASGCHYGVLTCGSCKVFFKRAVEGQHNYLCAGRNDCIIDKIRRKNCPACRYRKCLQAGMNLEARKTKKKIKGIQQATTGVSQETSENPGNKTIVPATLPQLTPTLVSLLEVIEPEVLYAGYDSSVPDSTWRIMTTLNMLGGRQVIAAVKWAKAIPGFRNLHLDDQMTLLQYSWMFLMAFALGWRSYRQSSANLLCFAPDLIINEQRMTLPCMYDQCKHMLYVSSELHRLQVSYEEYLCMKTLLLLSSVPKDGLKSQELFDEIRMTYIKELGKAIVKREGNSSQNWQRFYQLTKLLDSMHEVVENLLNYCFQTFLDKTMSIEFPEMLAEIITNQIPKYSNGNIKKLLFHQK

[7] = molecular target: Glucocorticoid receptor (Homo sapiens) (UniProt P04150); assay: GR-EFC Redistribution (AID 451; calls by dose curve; further: potency means the concentration at half of the fitted maximal effect); details: CHO-K1 GR-EFC translocation, beta-gal luminescence, 2 h
Method in brief: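 CHO-K1 cells stably expressing nuclear-localized β-gal enzyme acceptor and GR fused C-terminally to the enzyme donor fragment; ligand-driven nuclear translocation restores β-gal by complementation. Compounds titrated up to 46 uM final, 2 h at 37 °C; luminescence read.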

[8] = molecular target: Mitogen-activated protein kinase 10 (Mus musculus) (UniProt Q61831); assay: JNK3 AlphaScreen Assay (AID 530; active means well fitted curve in either direction with a large enough effect, not every such curve was filed as active;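 further: kinase came from lysate of stimulated human HepG2 cells; signal reports phosphorylation of biotinylated GST-cJun 1-79 at Ser73 with 10 µM ATP; series mostly up to about 57 µM; on the % scale 0 is the no-effect control and ±100 the full control effect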)
Method in brief: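 Inhibitors reduce antibody binding to phosphorylated biotin-cJun, lowering AlphaScreen luminescence. Lysates from HepG2 cells pre-activated by IL-1beta plus TNF-alpha supplied JNK3; compounds were titrated.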

[9] = molecular target: Cytochrome P450 3A4 (Homo sapiens) (UniProt P08684); assay: qHTS Assay for Activators of Cytochrome P450 3A4 (AID 885); further: nearly all actives have a fitted effect of over 65% in size
Sequence of Cytochrome P450 3A4 (Homo sapiens) (P08684 whole entry, looked up): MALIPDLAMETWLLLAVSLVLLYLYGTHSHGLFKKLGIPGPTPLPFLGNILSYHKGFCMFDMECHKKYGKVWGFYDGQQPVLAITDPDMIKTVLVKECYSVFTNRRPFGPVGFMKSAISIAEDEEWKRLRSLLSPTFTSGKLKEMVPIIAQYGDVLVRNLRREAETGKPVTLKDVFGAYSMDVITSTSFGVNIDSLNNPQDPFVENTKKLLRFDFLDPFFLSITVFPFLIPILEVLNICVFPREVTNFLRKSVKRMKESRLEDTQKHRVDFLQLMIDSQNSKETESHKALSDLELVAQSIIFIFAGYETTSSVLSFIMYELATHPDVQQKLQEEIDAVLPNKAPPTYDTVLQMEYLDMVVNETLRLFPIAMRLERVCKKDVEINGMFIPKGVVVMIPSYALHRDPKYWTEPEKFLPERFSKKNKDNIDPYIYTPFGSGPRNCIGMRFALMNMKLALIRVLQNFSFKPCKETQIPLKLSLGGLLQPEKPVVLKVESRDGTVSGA
Method in brief: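 Quantitative HTS format: compounds preincubated with 20nM human CYP3A4 and Luciferin-PPXE substrate at KM, reaction started by NADPH regeneration, stopped after 60 min, luciferase luminescence read 20 min later.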

[10] = molecular target: Cytochrome P450 2D6 (Homo sapiens) (UniProt P10635); assay: qHTS Assay for Inhibitors and Substrates of Cytochrome P450 2D6 (AID 891); further: potency means the concentration at half of the fitted maximal effect; nearly all actives have a fitted effect of over 60% in size
Sequence of Cytochrome P450 2D6 (Homo sapiens) (P10635 whole entry, looked up): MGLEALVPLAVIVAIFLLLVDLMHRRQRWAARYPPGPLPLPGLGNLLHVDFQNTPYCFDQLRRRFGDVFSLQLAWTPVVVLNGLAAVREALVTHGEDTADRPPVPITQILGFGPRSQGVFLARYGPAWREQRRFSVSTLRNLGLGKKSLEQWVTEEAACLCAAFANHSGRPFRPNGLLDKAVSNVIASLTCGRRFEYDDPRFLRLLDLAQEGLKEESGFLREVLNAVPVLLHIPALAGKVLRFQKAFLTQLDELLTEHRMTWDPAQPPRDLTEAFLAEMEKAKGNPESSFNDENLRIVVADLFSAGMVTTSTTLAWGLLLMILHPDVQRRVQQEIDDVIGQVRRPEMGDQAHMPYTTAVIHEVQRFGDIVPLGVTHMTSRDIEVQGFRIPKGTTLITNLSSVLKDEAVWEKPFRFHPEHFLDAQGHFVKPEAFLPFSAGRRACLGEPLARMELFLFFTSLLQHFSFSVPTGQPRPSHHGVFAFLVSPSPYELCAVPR
Method in brief: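 Human CYP2D6 (5 nM) with 30 uM Luciferin-ME EGE (at Km) in 100 mM KPO4, compound preincubated 10 min, then NADPH regeneration system for 60 min at room temperature. Luciferin read by luminescence; normalized to 1.43 uM quinidine.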

[11] = molecular target: Cytochrome P450 2C19 (Homo sapiens) (UniProt P33261); assay: qHTS Assay for Inhibitors and Substrates of Cytochrome P450 2C19 (AID 899); further: potency means the concentration at half of the fitted maximal effect; nearly all actives have a fitted effect of over 60% in size
Sequence of Cytochrome P450 2C19 (Homo sapiens) (P33261 whole entry, looked up): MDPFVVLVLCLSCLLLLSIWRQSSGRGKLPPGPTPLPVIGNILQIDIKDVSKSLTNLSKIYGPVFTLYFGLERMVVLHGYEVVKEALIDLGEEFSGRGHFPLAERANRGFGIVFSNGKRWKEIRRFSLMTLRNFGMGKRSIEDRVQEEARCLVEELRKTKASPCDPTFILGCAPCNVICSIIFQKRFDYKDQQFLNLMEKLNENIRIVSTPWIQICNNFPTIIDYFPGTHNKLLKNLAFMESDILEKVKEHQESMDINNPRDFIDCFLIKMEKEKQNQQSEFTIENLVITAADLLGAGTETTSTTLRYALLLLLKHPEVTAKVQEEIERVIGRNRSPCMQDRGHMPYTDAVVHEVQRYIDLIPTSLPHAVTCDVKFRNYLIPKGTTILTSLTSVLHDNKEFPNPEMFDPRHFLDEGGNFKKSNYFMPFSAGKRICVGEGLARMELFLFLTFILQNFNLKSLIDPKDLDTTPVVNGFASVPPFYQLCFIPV
Method in brief: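 In 50mM KPO4, the reaction held 5nM enzyme and KM-level (10uM) Luciferin-H EGE; it ran 60 min at 37C after NADPH regeneration and a 10 min compound preincubation. Luminescence values were scaled to 57uM ketoconazole as complete inhibition.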

[12] = molecular target: Ubiquitin carboxyl-terminal hydrolase 1 (Homo sapiens) (UniProt O94782); assay: Inhibitors of USP1/UAF1: Pilot qHTS (AID 504865);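 further: rhodamine fluorescence freed from ubiquitin-rhodamine substrate followed over time; top concentration of the series differs between compounds; on the % scale 0 is the no-effect control and ±100 the full control effect; nearly all actives have a fitted effect of over 35% in size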
Sequence of Ubiquitin carboxyl-terminal hydrolase 1 (Homo sapiens) (O94782 whole entry, looked up): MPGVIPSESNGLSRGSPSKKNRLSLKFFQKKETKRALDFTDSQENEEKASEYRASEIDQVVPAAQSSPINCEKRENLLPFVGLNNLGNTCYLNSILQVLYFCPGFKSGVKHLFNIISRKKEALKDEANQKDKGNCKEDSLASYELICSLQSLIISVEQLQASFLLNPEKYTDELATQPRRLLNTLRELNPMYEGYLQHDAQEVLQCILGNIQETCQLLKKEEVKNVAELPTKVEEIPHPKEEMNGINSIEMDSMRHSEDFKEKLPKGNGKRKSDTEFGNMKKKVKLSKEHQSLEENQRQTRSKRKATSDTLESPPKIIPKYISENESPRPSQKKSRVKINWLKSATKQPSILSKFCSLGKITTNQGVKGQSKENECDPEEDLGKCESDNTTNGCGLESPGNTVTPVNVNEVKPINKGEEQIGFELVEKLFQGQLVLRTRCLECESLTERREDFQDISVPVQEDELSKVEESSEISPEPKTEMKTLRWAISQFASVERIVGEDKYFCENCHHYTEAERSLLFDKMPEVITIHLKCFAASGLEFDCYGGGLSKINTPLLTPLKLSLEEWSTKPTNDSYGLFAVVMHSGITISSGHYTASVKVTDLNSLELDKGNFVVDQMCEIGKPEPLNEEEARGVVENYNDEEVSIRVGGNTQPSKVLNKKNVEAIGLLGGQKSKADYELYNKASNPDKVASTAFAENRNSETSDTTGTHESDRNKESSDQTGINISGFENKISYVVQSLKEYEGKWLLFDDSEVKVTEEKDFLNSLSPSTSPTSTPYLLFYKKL
Method in brief: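 USP1/UAF1 complex (1nM) preincubated with compound 15 min at room temperature, then Ub-Rho substrate (150nM final) added. Fluorescence read kinetically at 480/540 nm, 6 reads every 60 seconds. Buffer: 50mM HEPES pH 7.8, 0.5mM EDTA, 0.1 mg/ml BSA, 1mM TCEP, 0.01% Tween-20.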

[13] = molecular target: DNA dC->dU-editing enzyme APOBEC-3G (Homo sapiens) (UniProt Q9HC16); assay: qHTS for inhibitors of Vif-A3G interactions: Validation (AID 588379); further: 0% is about no effect
Sequence of DNA dC->dU-editing enzyme APOBEC-3G (Homo sapiens) (Q9HC16 whole entry, looked up): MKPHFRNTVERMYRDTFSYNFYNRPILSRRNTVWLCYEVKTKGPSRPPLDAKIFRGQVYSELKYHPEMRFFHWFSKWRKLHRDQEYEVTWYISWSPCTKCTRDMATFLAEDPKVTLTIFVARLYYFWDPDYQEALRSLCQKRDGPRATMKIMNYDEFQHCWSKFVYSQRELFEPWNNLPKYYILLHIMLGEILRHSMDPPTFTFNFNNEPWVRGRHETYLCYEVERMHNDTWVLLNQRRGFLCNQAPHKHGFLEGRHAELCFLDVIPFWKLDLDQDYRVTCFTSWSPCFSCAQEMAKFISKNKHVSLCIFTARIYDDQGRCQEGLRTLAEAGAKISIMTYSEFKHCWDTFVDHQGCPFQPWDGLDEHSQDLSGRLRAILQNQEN
Method in brief: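 HeLa cells stably expressing Vif and A3G-eYFP, 700 cells/well, incubated overnight at 37 deg C, then exposed to compound overnight at 37 deg C. Inhibition of Vif-mediated degradation read as increased yellow fluorescence (Ex 488/Em 500-530) by laser-scanning cytometry.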

[14] = Primary qHTS for small molecule stabilizers of the endoplasmic reticulum resident proteome: Secreted ER Calcium Modulated Protein (SERCaMP) assay (AID 1508630); further: potency means the concentration at half of the fitted maximal effect
Method in brief: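 GLuc-SERCaMP-expressing SH-SY5Y cells, pretreated 16 h with compound, are challenged with thapsigargin to empty ER calcium stores; after 4 h, coelenterazine is added directly to the medium and luminescence is imaged.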

| Structure (SMILES) | Potency [1] | Potency [2] | Potency [3] | max response [4] | Potency [5] | Potency [6] | Potency [7] | Potency [8] | Potency [9] | Potency [10] | Potency [11] | Potency [12] | Potency [13] | Potency [4] | Potency [14] |
| --- | --- | --- | --- | --- | --- | --- | --- | --- | --- | --- | --- | --- | --- | --- | --- |
| N#Cc1cc2c(OCC(O)CN3CCN(C(c4ccccc4)c4ccccc4)CC3)cccc2[nH]1 (stereo not drawn) | inactive | inactive | 3.98 µM (active) and inactive | 3.24% (inactive) | – | – | – | – | – | – | – | – | – | – | – |
| NC(=NC1C2CC3CC(C2)CC1C3)Nc1ccc(I)cc1 (stereo not drawn) | inactive | 31.6 µM (active) | inactive | – | 39.8 µM (active) | > 46 µM (inactive) | > 46 µM (inactive) | inactive | inactive | 0.0398 µM (active) | 5.01 µM (active) | inactive | inactive | 12.6 µM (active) | inactive and 4.47 µM (active) |
